# Reference: the supplement of paper PMC6555819
# Legend:
# Test in all cases: PBM binding z-score (relative to random genomic background probes); higher = stronger binding; sequences stand for … in GC…GCGATTGACAGCGTAGAATGAAGG
# [1] = system: FXR:RXRa (NR concentration 270 nM, RXRa partner concentration 90 nM)
# Procedure, shortened: (§1)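 Ligand-free nuclear receptor dimers were bound for 1 h to custom Agilent 4×180K protein-binding microarrays. Detection used antibodies against each partner (one per run). Binding z-scores rest on regression-normalized fluorescence, with random background probes as the reference.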
# [2] = system: LXRa:RXRa (NR concentration 270 nM, RXRa partner concentration 90 nM)
# Procedure, shortened: as §1
# [3] = system: LXRa homodimer (NR concentration 270 nM)
# Procedure, shortened: as §1
# [4] = system: LXRb:RXRa (NR concentration 270 nM, RXRa partner concentration 90 nM)
# Procedure, shortened: as §1
# [5] = system: LXRb homodimer (NR concentration 270 nM)
# Procedure, shortened: as §1
# [6] = system: PPARa:RXRa (NR concentration 270 nM, RXRa partner concentration 90 nM)
# Procedure, shortened: as §1
# [7] = system: PPARg:RXRa (NR concentration 180 nM, RXRa partner concentration 90 nM)
# Procedure, shortened: as §1
# [8] = system: PPARg:RXRa 270nM:90nM, anti-RXR (NR concentration 270 nM, RXRa partner concentration 90 nM)
# Procedure, shortened: as §1
# [9] = system: PPARg:RXRa 30nM:10nM, anti-RXR (NR concentration 30 nM, RXRa partner concentration 10 nM)
# Procedure, shortened: as §1
# [10] = system: PPARg:RXRa 90nM:30nM, anti-RXR (NR concentration 90 nM, RXRa partner concentration 30 nM)
# Procedure, shortened: as §1
Sequence,PBM binding z-score [1],PBM binding z-score [2],PBM binding z-score [3],PBM binding z-score [4],PBM binding z-score [5],PBM binding z-score [6],PBM binding z-score [7],PBM binding z-score [8],PBM binding z-score [9],PBM binding z-score [10]
CGAACTTGGTCACCAGGACAGTGAAGAGGTTGGA,0.102,-0.231,-0.0617,-0.452,-0.791,0.239,0.758,0.47,-0.456,-0.143
CCTAGCAGGCCAGGTTCACTCAAGCATTTCGCTT,0.117,0.554,-0.238,0.666,-0.142,0.874,-0.212,-0.0179,-0.854,-0.512
CGAACTACGTCAAAGGACAGTGAAAGGCGACGTA,-0.5,-0.431,-0.3,-0.675,-0.597,0.0872,1.15,1.53,0.179,1.25
CGAACTAGGTCACCAGGACACTGAAGAGGTTGGA,3.92,2.61,0.155,1.95,-0.211,5.31,8.46,7.07,4.81,6.92
CGAAATAGGTCAAAGGACAGTGAAAGGCGACGTA,6.11,4.45,0.474,3.47,0.71,5.96,9.28,8.26,7.99,8.72
TAGCCTAGGTCACGGGCCAGTATACCACGCGAAC,5.68,4.12,0.223,3.33,-0.137,5.41,5.67,4.7,1.91,3.23
CGAACTAGGTCACCAGGACAGTTAAGAGGTTGGA,3.97,2.32,0.241,1.84,-0.421,5.2,8.53,6.67,4.77,6.38
CAAACTAGGTCACAGAGGTCGAAGTCCGTGCGTA,4.92,4.23,1.74,3.62,0.575,5.48,9,6.93,5.15,7.32
ATCTCTAGGTAAAGTTCATTGAAAGATCGATAGA,2.67,3.78,4.69,2.63,1.81,3.5,4.69,5.51,3.5,5.54
CGTCCAAGGTCAATGCTAGGCCAGTGAAAGCATT,6.44,4.55,0.299,3.51,0.207,4.74,3.02,4.07,1.14,2.82
ATACGTAGGTTAGGGTCATTCAGAAAGTAGGGAA,4.93,3.99,1.16,4.2,1.26,4.88,2.96,3.41,1.32,2.77
ATATGTAGGCTAGGGTCATTCAGAAAGTAGGGAA,3.72,3.09,0.43,3.94,0.611,5.08,5.38,4.76,3.09,4.24
ATACGTAGGTTACATCCGGGTCATTCAGGCTATG,2.32,4.39,1.12,2.83,0.366,3.03,1.57,1.54,0.526,1.13
CGAACTAGGTCACCGGGACAGTGAAGAGGTTGGA,4.89,2.78,-0.0882,1.89,-0.502,5.58,9.04,7.34,5.02,7.12
ATATGTGGGTTAGGGTCATTCAGAAAGTAGGGAA,5.21,4.67,1.97,5.31,3.87,5.7,7.6,6.42,3.82,5.8
ATATGTAGGTAACATCCGGGTCATTCAGGCTATG,1.82,2.79,0.798,2.48,0.596,4.36,5.15,4.17,1.8,3.15
CGAAATAGGTCACCAGGACAGTGAAGAGGTTGGA,5.67,4.08,0.461,3.13,0.187,5.9,8.44,7.47,4.7,6.97
CGTCCAAGGTCAAAGGTCAGTAAAGAGATGACGG,8.12,6.87,3.18,6.62,2,7.32,10.8,9.28,7.89,9.37
AACGAAAGGTCGACGAGGTGAGTATACACCGTTT,4.99,3.68,0.231,2.9,0.0317,4.82,3.19,3.42,1.02,2.48
ACTAGTTGCTCAGCTGAGGTCACACACAATTCGG,2.75,2.94,1.75,3.4,0.214,3.4,1.17,1.69,0.448,1.24
ATATGTAGGTTAGGGTCAATCAGAAAGTAGGGAA,4.67,3.66,0.491,3.9,1.23,5.48,7.67,6.41,3.89,5.93
ATATGGAGGTTAGCTGGGGTCATTCAGACTAGGC,5.58,6.45,4.02,5.67,1.51,5.04,3.15,3.77,1.68,2.72
CCTACTGGGCCATCAGGTGATTGATATCAACGTT,-0.454,-0.704,-0.341,-0.438,-0.864,0.426,1.29,1.63,0.102,1.27
ATCCAAAGGTCGAGGTGAGTATAGAGAAAGGGAA,4.69,4.08,0.242,3.36,0.755,4.91,4.74,4.86,1.7,3.57
TAGCCTAGGACATGCGGGCCAGTATAGTGTCGGC,-0.531,-0.882,-1.1,-1.16,-1.2,-0.741,0.232,-0.867,-0.747,-0.931

Sequence,PBM binding z-score [1],PBM binding z-score [2],PBM binding z-score [3],PBM binding z-score [4],PBM binding z-score [5],PBM binding z-score [6],PBM binding z-score [7],PBM binding z-score [8],PBM binding z-score [9],PBM binding z-score [10]
CGAACTAGGTCAACGGACAGTGAAAGGCGACGTA,3.7,2.16,-0.117,1.22,-0.431,4.75,8.09,6.86,4.42,6.52
CTCGAAAGGTCGTGCTCAGGTGAGTATGCCAAAC,4.94,4.15,0.0245,3.2,-0.0304,4.79,2.57,3.95,1.25,2.67
ATCGAAAGGGCGTGAGGTGAGTATACAGAAAGGC,0.437,0.45,-0.364,0.429,-0.169,1.36,0.822,0.778,0.328,0.452
CAAACTAGGTCACGAAAGGGCAAAGTCGAATGAC,5.72,6.91,2.43,5.14,0.531,5.68,9.64,7.9,6.2,8.08
CGAACTAGGTGACCAGGACAGTGAAGAGGTTGGA,-0.0348,-0.436,-0.313,-0.307,-0.898,2.67,3.98,3.34,1.03,1.94
CAAACTAGGTCACAGAGGTCAAACTCCGTGCGTA,7.52,6.77,8.67,6.55,2.84,6.69,10.2,8.44,7.14,8.85
ATCAAAAGGTCGAAGGTGAGTATACCCACCCGAA,5.02,4,0.531,2.87,0.821,5.02,5.28,5.42,3.17,4.75
CGAACTAGGTCACCAGAACAGTGAAGAGGTTGGA,3.61,2.14,-0.204,1.65,-0.116,5.2,8.46,6.91,5.08,6.61
CGAAGTAGGTCAAAGGACAGTGAAAGGCGACGTA,4.62,3.33,0.269,2.23,-0.098,5.66,10.5,8.99,8.23,9.73
CGTCTAAGGTCAGCAGGTCAGTGAAAGCGACGTG,6.71,4.48,0.785,3.61,0.0498,5.3,4.86,5.46,1.6,4.03
CCTACTGGGCCAAAAAGGTAATTGATGCCGATAA,-0.234,-0.225,-0.561,-0.28,-0.84,0.543,0.593,1.19,-0.018,0.799
CCTCGGAGGACAGAAGGTCAGATCTGTCCGCTTT,1.34,1.57,0.283,1.25,-0.347,1.62,0.155,0.812,-0.772,0.0725
CGAACTAGGTCACCAAGACAGTGAAGAGGTTGGA,3.75,1.93,-0.0683,1.32,-0.272,5.11,8.16,6.46,4.53,6.57
CGTCCAAGGTCAAGGTGAGTGAAAGAGACTCGAA,7.1,4.92,0.292,3.92,0.281,5.71,5.33,5.61,2.05,4.04
TCTAGTTGGTCGCGGAGGTCACACACGACGGGTA,2.99,3.17,2.21,2.94,0.671,3.61,2.02,3.04,2.94,2.83
CTCGAAAGGTCGAGCTCAGGTGAGTATACCAAAC,5,3.57,-0.0751,3.02,-0.142,4.73,2.39,3.54,1.14,2.04
CGTTCAAGGTCATAGGAGGTCAGTGAAGACAGAT,7.91,7.81,5.4,6.52,1.26,6.19,6.82,6.49,2.97,5.27
AGTCAAAGTTCATCTAGGTATCGTAAGATATGCT,6.52,5.79,5.29,3.63,2.09,4.52,6.38,5.82,3.16,5.19
CGAACTAGGACACCAGGACAGTGAAGAGGTTGGA,-0.0401,-0.43,-0.083,-0.854,-0.923,0.865,2.08,1.33,0.527,0.812
CGAACTAGGTCACCATGACAGTGAAGAGGTTGGA,3.62,1.88,-0.254,1.49,0.0449,4.95,8.32,6.55,4.64,6.23
CGAACTAGGTCAAAGGACAGTGAAAGGCGACGTA,4.11,2.54,0.0195,1.9,-0.588,5.72,10.1,8.6,8.13,9.66
CGAACTAGGTCACTAGGACAGTGAAGAGGTTGGA,2.63,1.57,-0.199,0.869,-0.496,4.78,8.29,6.68,3.9,6.28
ATAAGTAGGTTAGGGTCATTCAGAAAGTAGGGAA,4.83,4.27,1.68,4.53,2.04,5.65,8.07,7.06,4.72,7
CCTAGTTGGTCAAGCTCACACACGCTATAGGTAC,0.0686,0.299,0.418,0.309,0.719,0.0262,0.838,0.282,0.0303,0.00108
